Assay results: PubChem BioAssay
Entries with a potency or affinity are not part of this list. Unmarked numbers belong to inactive results. Active and inactive are the calls of the source.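 The calls were made as follows, unless noted: active = a dose-response fit showing signal loss, with half-maximal concentration no higher than twice the top tested dose; inconclusive = flat fit between 30% and 70% signal loss, or poor fit; inactive = the rest.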

Experiment: viability loss in HepG2 hepatoma cells – cell-based, cherry-picks, set 2, cytotoxicity control, dose response (AID 687002)
Conditions: ATP luminescence (CellTiter-Glo), 48 h; series mostly up to 26 µM; activity change, negative = cytotoxicity: at the top concentration

| Structure (SMILES) | activity change, negative = cytotoxicity | outcome |
| --- | --- | --- |
| C[C@@H]1CN([C@H](C)CO)C(=O)Cc2cc(NC(=O)NC3CCCCC3)ccc2O[C@@H]1CN(C)Cc1ccccc1 | -9.7% | – |
| Cc1cc(Cl)ccc1NC(=S)NCc1ccc(F)cc1 | -8.68% | – |
| CCCCN1C(=S)NC[C@@H]1Cc1ccccc1 | -6.49% | – |
| C[C@H](CO)N1C[C@H](C)[C@@H](CN(C)Cc2ccc(Oc3ccccc3)cc2)Oc2ccc(NS(=O)(=O)c3cn(C)cn3)cc2CC1=O | 9.72% | – |
| CO[C@@H]1CN(C)C(=O)c2ccc(NC(C)=O)cc2OC[C@@H](C)N(C(=O)Cc2cccnc2)C[C@H]1C | -3.86% [at 23.5 µM] | – |
| O=C(CN(c1ccc(F)cc1)S(=O)(=O)c1ccccc1)N1CCOCC1 | 6.48% | – |
| C[C@@H]1CN([C@H](C)CO)S(=O)(=O)c2ccc(C#Cc3ccccn3)cc2O[C@H]1CN(C)Cc1ccccc1 | -10.6% | – |
| O=C(C1CCOCC1)N1CC[C@@H]2[C@@H](CO)Nc3ccc(Br)cc3[C@@H]21 | 7.76% | – |
| COc1cc2c(C(=O)N(C)c3cc(Cl)ccc3OC)cn(C)c(=O)c2cc1OC | -7.1% | – |
| COc1ccc(C(=O)NC(=S)Nc2ccccc2N2CCCCC2)cc1[N+](=O)[O-] | 18.8% | – |
| COC(=O)C1=C(C)N(Cc2ccc(F)cc2)C(=S)NC1c1cccc(Br)c1 (stereo not drawn) | -3.2% [at 23.5 µM] | – |
| COc1ccccc1/C=N/NC(=S)NCc1ccco1 | 3.21% | – |
| O=C(C[C@H]1CC[C@@H]2[C@H](COC[C@@H](O)CN2C(=O)c2cnccn2)O1)NCc1ccc(Oc2ccccc2)cc1 | -3.21% | – |
| Cc1c(C(=O)NC(=S)Nc2ccccc2N2CCCC2)cccc1[N+](=O)[O-] | -9.64% | – |
| Fc1ccccc1NC(=S)NCCc1cccc(Cl)c1 | -2.37% | – |
| COC(=O)C1=C(C)N(Cc2ccc(Br)cc2)C(=S)NC1c1ccc(OC)cc1 (stereo not drawn) | – | inactive |
| O=C(NC(=S)NCC1COc2ccccc2O1)c1ccc(Cl)cc1 (stereo not drawn) | 1.09% [at 35 µM] | – |
| S=C(NCCCc1ccccc1)Nc1ccccc1 | -4.52% | – |
| Cc1cc(C)c2nc(N3CCN(C(=O)c4cccs4)CC3)sc2c1 | -7.49% | – |
| Cc1cc(C)c(NC(=O)C2CCCN2C(=O)NC2CCCCC2)c(C)c1 (stereo not drawn) | -9.31% | – |

| Structure (SMILES) | activity change, negative = cytotoxicity | outcome |
| --- | --- | --- |
| COc1ccccc1NC(=S)NCc1ccccc1Cl | -13% | – |
| O=C(N[C@@H]1CC[C@@H](CCn2cc(-c3ccccc3)nn2)O[C@H]1CO)c1cnccn1 | 5.45% [at 23.5 µM] | – |
| CCCCNC(=S)N/N=C/c1ccc(C#N)cc1 | 5.03% | – |
| COc1cccc(C(=O)NC(=S)Nc2ccccc2N2CCOCC2)c1 | -7.03% | – |
| C[C@H](CO)N1C[C@H](C)[C@H](CN(C)C(=O)Nc2ccc3c(c2)OCO3)Oc2ncc(C#CC(C)(C)O)cc2C1=O | 10.2% [at 23.5 µM] | – |
| O=C(NC(=S)Nc1ccccc1N1CCCC1)c1ccccc1[N+](=O)[O-] | 0.077% | – |
| COC(=O)C1=C(C)N(Cc2ccccc2)C(=S)NC1c1ccc(Cl)cc1 (stereo not drawn) | 6.44% | – |
| CCC(=O)N(C)C[C@@H]1Oc2cc(C#CC(C)(C)O)ccc2S(=O)(=O)N([C@@H](C)CO)C[C@H]1C | -2.95% | – |
| O=C(NC(=S)Nc1cc(Cl)ccc1N1CCOCC1)c1ccccc1[N+](=O)[O-] | -19.4% | – |
| CCN1C(=S)N[C@@H](c2ccccc2)C(C(=O)OC)=C1C | -4.22% | – |
| COc1ccc(CNC(=S)NCc2ccc(OC(C)C)cc2)cc1 | -1.63% | – |
| C[C@H](CO)N1C[C@H](C)[C@@H](CN(C)S(=O)(=O)c2cn(C)cn2)Oc2c(NC(=O)Nc3ccccc3)cccc2C1=O | 11.2% | – |
| Fc1ccccc1NC(=S)NN(Cc1ccccc1)c1ccccc1 | 3.68% | – |
| COC(=O)C1=C(C)N(Cc2ccc(Br)cc2)C(=S)NC1c1cccc(Cl)c1 (stereo not drawn) | -11.2% [at 23.5 µM] | – |
| COC(=O)C1=C(C)N(CC(C)C)C(=S)NC1c1cccc(F)c1 (stereo not drawn) | – | inactive |
| COC(=O)C1=C(C)N(Cc2ccccc2)C(=S)NC1c1cccc(OC)c1 (stereo not drawn) | – | inactive |
| COc1cc(OC)c(N(C)C(=O)c2cn(C)c(=O)c3cc(OC)c(OC)cc23)cc1Cl | -28.8% | – |
| CCCOc1ccc(CNC(=S)NCc2ccc(OC(C)C)cc2)cc1 | -19.7% | – |
| COc1ccc(N2CCN(C(=O)Cc3cccs3)CC2)cc1 | -4.23% | – |

Experiment: viability loss in HeLa cells – cell-based, ATP luminescence, cherry-pick samples, cytotoxicity control, dose response (AID 687004;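 active = a fitted half-maximal concentration no higher than twice the top valid tested dose, with signal falling as cells die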;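 also: 0% = neutral control median and -100% = staurosporine 10 µM control median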)
Conditions: ATP luminescence (CellTiter-Glo), 48 h; series mostly up to 26 µM; activity change, negative = cytotoxicity: at the top concentration

| Structure (SMILES) | activity change, negative = cytotoxicity | outcome |
| --- | --- | --- |
| C[C@@H]1CN([C@H](C)CO)C(=O)Cc2cc(NC(=O)NC3CCCCC3)ccc2O[C@@H]1CN(C)Cc1ccccc1 | -0.692% | – |
| Cc1cc(Cl)ccc1NC(=S)NCc1ccc(F)cc1 | -1.02% | – |
| CCCCN1C(=S)NC[C@@H]1Cc1ccccc1 | 13.2% | – |
| C[C@H](CO)N1C[C@H](C)[C@@H](CN(C)Cc2ccc(Oc3ccccc3)cc2)Oc2ccc(NS(=O)(=O)c3cn(C)cn3)cc2CC1=O | 13% | – |
| CO[C@@H]1CN(C)C(=O)c2ccc(NC(C)=O)cc2OC[C@@H](C)N(C(=O)Cc2cccnc2)C[C@H]1C | 3.81% [at 23.5 µM] | – |
| O=C(CN(c1ccc(F)cc1)S(=O)(=O)c1ccccc1)N1CCOCC1 | 3.94% | – |
| C[C@@H]1CN([C@H](C)CO)S(=O)(=O)c2ccc(C#Cc3ccccn3)cc2O[C@H]1CN(C)Cc1ccccc1 | -12.4% | – |
| O=C(C1CCOCC1)N1CC[C@@H]2[C@@H](CO)Nc3ccc(Br)cc3[C@@H]21 | 1.96% | – |
| COc1cc2c(C(=O)N(C)c3cc(Cl)ccc3OC)cn(C)c(=O)c2cc1OC | 3.21% | – |
| COc1ccc(C(=O)NC(=S)Nc2ccccc2N2CCCCC2)cc1[N+](=O)[O-] | -1.09% | – |
| COC(=O)C1=C(C)N(Cc2ccc(F)cc2)C(=S)NC1c1cccc(Br)c1 (stereo not drawn) | -9.35% [at 23.5 µM] | – |
| COc1ccccc1/C=N/NC(=S)NCc1ccco1 | -11.7% | – |
| O=C(C[C@H]1CC[C@@H]2[C@H](COC[C@@H](O)CN2C(=O)c2cnccn2)O1)NCc1ccc(Oc2ccccc2)cc1 | 4.08% | – |
| Cc1c(C(=O)NC(=S)Nc2ccccc2N2CCCC2)cccc1[N+](=O)[O-] | 1.06% | – |
| Fc1ccccc1NC(=S)NCCc1cccc(Cl)c1 | 11.4% | – |
| COC(=O)C1=C(C)N(Cc2ccc(Br)cc2)C(=S)NC1c1ccc(OC)cc1 (stereo not drawn) | -0.601% | – |
| O=C(NC(=S)NCC1COc2ccccc2O1)c1ccc(Cl)cc1 (stereo not drawn) | 7.29% [at 35 µM] | – |
| S=C(NCCCc1ccccc1)Nc1ccccc1 | 5.61% | – |
| Cc1cc(C)c2nc(N3CCN(C(=O)c4cccs4)CC3)sc2c1 | 12% | – |
| Cc1cc(C)c(NC(=O)C2CCCN2C(=O)NC2CCCCC2)c(C)c1 (stereo not drawn) | 15.5% | – |

| Structure (SMILES) | activity change, negative = cytotoxicity | outcome |
| --- | --- | --- |
| COc1ccccc1NC(=S)NCc1ccccc1Cl | 20% | – |
| O=C(N[C@@H]1CC[C@@H](CCn2cc(-c3ccccc3)nn2)O[C@H]1CO)c1cnccn1 | -1.45% [at 23.5 µM] | – |
| CCCCNC(=S)N/N=C/c1ccc(C#N)cc1 | 5.42% | – |
| COc1cccc(C(=O)NC(=S)Nc2ccccc2N2CCOCC2)c1 | -8.34% | – |
| C[C@H](CO)N1C[C@H](C)[C@H](CN(C)C(=O)Nc2ccc3c(c2)OCO3)Oc2ncc(C#CC(C)(C)O)cc2C1=O | 3.84% [at 23.5 µM] | – |
| O=C(NC(=S)Nc1ccccc1N1CCCC1)c1ccccc1[N+](=O)[O-] | 11% | – |
| COC(=O)C1=C(C)N(Cc2ccccc2)C(=S)NC1c1ccc(Cl)cc1 (stereo not drawn) | 0.242% | – |
| CCC(=O)N(C)C[C@@H]1Oc2cc(C#CC(C)(C)O)ccc2S(=O)(=O)N([C@@H](C)CO)C[C@H]1C | 5.06% | – |
| O=C(NC(=S)Nc1cc(Cl)ccc1N1CCOCC1)c1ccccc1[N+](=O)[O-] | 12.8% | – |
| CCN1C(=S)N[C@@H](c2ccccc2)C(C(=O)OC)=C1C | 13.4% | – |
| COc1ccc(CNC(=S)NCc2ccc(OC(C)C)cc2)cc1 | 14.9% | – |
| C[C@H](CO)N1C[C@H](C)[C@@H](CN(C)S(=O)(=O)c2cn(C)cn2)Oc2c(NC(=O)Nc3ccccc3)cccc2C1=O | 9.19% | – |
| Fc1ccccc1NC(=S)NN(Cc1ccccc1)c1ccccc1 | -7.26% | – |
| COC(=O)C1=C(C)N(Cc2ccc(Br)cc2)C(=S)NC1c1cccc(Cl)c1 (stereo not drawn) | -9.46% [at 23.5 µM] | – |
| COC(=O)C1=C(C)N(CC(C)C)C(=S)NC1c1cccc(F)c1 (stereo not drawn) | – | inactive |
| COC(=O)C1=C(C)N(Cc2ccccc2)C(=S)NC1c1cccc(OC)c1 (stereo not drawn) | – | inactive |
| COc1cc(OC)c(N(C)C(=O)c2cn(C)c(=O)c3cc(OC)c(OC)cc23)cc1Cl | 0.016% | – |
| CCCOc1ccc(CNC(=S)NCc2ccc(OC(C)C)cc2)cc1 | 11% | – |
| COc1ccc(N2CCN(C(=O)Cc3cccs3)CC2)cc1 | -2.94% | – |
